# Cruzain noTriton = blocks cruzain activity in detergent-free assay; P25779; purified cruzain, Z-FR-AMC fluorescence, no detergent; Potency, µM, inactives show max response, negative = inhibition, usual class: inhibitors; 200,000 compounds, 2.3% hits; AID 1476;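 note: plate controls were enzyme without inhibitor for no effect and buffer without enzyme for full effect; nearly all actives have a fitted effect of over 40% in size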
# Target sequence (P25779 123-467 limits assumed): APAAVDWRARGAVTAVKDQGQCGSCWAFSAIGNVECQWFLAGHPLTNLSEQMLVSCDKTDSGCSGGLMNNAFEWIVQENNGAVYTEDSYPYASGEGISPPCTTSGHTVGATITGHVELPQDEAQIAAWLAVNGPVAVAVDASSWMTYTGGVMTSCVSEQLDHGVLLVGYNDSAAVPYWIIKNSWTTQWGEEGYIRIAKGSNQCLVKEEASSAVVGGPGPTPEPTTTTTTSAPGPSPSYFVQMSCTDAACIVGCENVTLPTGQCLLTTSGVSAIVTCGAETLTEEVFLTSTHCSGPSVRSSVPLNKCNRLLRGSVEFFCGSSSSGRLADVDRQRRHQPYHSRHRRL
#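 Detergent-free condition (0.00005% Triton X-100) in acetate buffer pH 5.5 with DTT. 1.5 nM enzyme and compound were pre-mixed 15 min, then 2 uM Z-FR-AMC substrate added; reaction progress from fluorescence change between first and third reads (60 s).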
# Cruzain inh Det = blocks cruzain activity in presence of Triton detergent; Potency, µM, for the others: max response, negative = inhibition, most hits filed as inhibitors; P25779; purified cruzain, Z-FR-AMC fluorescence, 0.01% Triton; 200,000 compounds, 0.43% hits;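 note: plate controls were neutral wells for no effect and buffer without enzyme for full effect; nearly all actives have a fitted effect of over 40% in size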
#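 Steps: dispense cruzain (1.5 nM final) in acetate buffer pH 5.5 with DTT and 0.01% Triton X-100; pin-transfer compounds; incubate 15 min RT; add Z-FR-AMC (2 uM final); read fluorescence every 30 s, using the 60 s intensity change.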
# Papain inh = blocks papain protease activity, flagging nonselective cruzain hits. shares compounds with Cruzain inh Det. purified papain, Z-FR-AMC fluorescence cleavage. Potency, µM, for the others: max response, negative = inhibition, usual class: inhibitors. 410 compounds, 41% hits. AID 2161;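 note: 0% = no-compound wells and -100% = no-enzyme wells; nearly all actives have a fitted effect of over 35% in size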
# Target sequence (P00784 whole entry, looked up): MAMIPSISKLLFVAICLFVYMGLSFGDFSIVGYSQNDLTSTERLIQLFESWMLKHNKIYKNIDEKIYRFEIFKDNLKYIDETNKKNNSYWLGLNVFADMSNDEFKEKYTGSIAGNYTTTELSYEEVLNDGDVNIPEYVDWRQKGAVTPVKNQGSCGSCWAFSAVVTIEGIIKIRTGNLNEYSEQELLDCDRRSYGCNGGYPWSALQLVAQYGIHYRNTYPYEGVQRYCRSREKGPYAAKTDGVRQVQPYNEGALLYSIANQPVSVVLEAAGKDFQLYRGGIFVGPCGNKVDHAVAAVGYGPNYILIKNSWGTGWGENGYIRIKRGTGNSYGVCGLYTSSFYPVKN
# An asterisk follows results filed as active; ? = inconclusive; / = no result given; ! = repeats disagree. The list is not random: actives were taken first. Their share in the collection is about 2.4%. Calls come from the whole dose curve; as a rule, active = well fitted curve in the direction sought with a large enough effect; inconclusive = small, poorly fitted or top-dose-only effect, or another doubt; inactive = no such curve, though single readings can be large; an effect the other way counts as inactive or inconclusive. Potency is the fitted concentration of half-maximal effect.
SMILES,Cruzain noTriton,Cruzain inh Det,Papain inh
O=C(NCCCO)c1ccc2nc(-c3ccco3)c(-c3ccco3)nc2c1,/,/,28µM*
C=C[C@@H](C1=CC(=O)C(OC)=C(OC)C1=O)c1ccccc1,16%,-3%,/
O=C(O)[C@@H]1[C@H](C(=O)O)[C@]2(Cl)C(Cl)=C(Cl)[C@@]1(Cl)C2(Cl)Cl,5%,0%,/
O=C(Nc1ccc2oc(-c3cccc4ccccc34)nc2c1)c1ncn[nH]1,?,-3%,/
NC(=S)N/N=C/c1ccccc1OCc1cccc(Cl)c1,?,-24%,/
COc1ccc(N(C(=O)c2cccc(C)c2)S(=O)(=O)c2ccc(Cl)cc2)cc1,-30%,-3%,/
CCOc1ccc(-c2nn3c(-c4cc(-c5ccccc5)n[nH]4)nnc3s2)cc1,/,/,-3%
N=C(N)CCNC(=O)[C@@H]1CCC(N)=N1,7%,3%,/
N=c1c(C(=O)NCc2ccc(F)cc2)cc2c(=O)n3ccccc3nc2n1CC1CCCO1 (stereo not drawn),?,32µM*,16µM*
CCNC(=O)c1ccc2nc(-c3ccccc3)c(-c3ccccc3)nc2c1,/,/,-14%
CCOc1nc(C#N)nc(N(c2ccccc2)c2ccccc2)n1,/,/,-8%
O=C(CCN1CCCCC1)c1ccccc1,-13%,-5%,/
NC(=O)C(OC(=O)CNC(=O)C1CCCCC1)c1ccccc1 (stereo not drawn),/,/,13µM*
CCCCC/C=C\C/C=C\CCCCCCCC(=O)NCCc1ccc(O)c(O)c1,-4%,-1%,/
O=C(CNC(=O)C1CCCCC1)OCc1ccccc1,/,/,-32%
CCn1nc(-c2ccc(C)cc2)nc2c(=O)n(C)c(=O)nc1-2,/,/,-3%
N#Cc1nc(N2CCCCC2)nc(N2CCCCC2)n1,/,/,2.2µM*
N#C/C(=C\c1cccc(Oc2ccc(C(F)(F)F)cc2[N+](=O)[O-])c1)c1nc2ccccc2[nH]1,-11%,2%,/
CC1(C)Cc2c(C#N)c(N3CCN(C(=O)c4ccco4)CC3)nc(-c3ccco3)c2CS1,16µM*,28µM*,3.5µM*
COc1ccc(NC(=O)c2c(NCc3ccc(C)o3)sc3c2CCCCC3)c(OC)c1,-4%,-8%,/
CCNC(=S)NNC(=O)c1cc(-c2ccc(OC)cc2)nc2ccccc12,23%,-1%,/
CCc1ccc(NC(=O)Cn2c(SCc3ccc(C)cc3)nc3ccncc32)cc1,/,/,-3%
O=C(NCCc1nc2ccccc2n1CCCOc1cccc2ccccc12)C1CCCCC1,/,/,-28%
CN(C)c1ccc(C(=O)Nc2ccc(-c3nc4ccccc4o3)cc2)cc1,7%,0%,/
COc1ccc(Oc2nccc(-c3ccc(Cl)cc3)n2)cc1,-3%,2%,/
SMILES,Cruzain noTriton,Cruzain inh Det,Papain inh
COc1ccc(Cl)cc1NC(=O)NCCn1c(=O)oc2ccc(C)cc21,?,-1%,/
O=C(NCCc1nc2ccccc2n1CCCCOc1ccccc1)C1CCCCC1,/,/,25µM*
Cn1c(=O)c(=O)n(C)c2cc(NC(=O)c3cccc(F)c3)c(Cl)cc21,-20%,-5%,/
Cc1ccc(C(=O)N/C(=C\c2cccc([N+](=O)[O-])c2)C(=O)OCN2C(=O)c3ccccc3C2=O)cc1,16µM*,0.89µM*,-4%
C[C@H](CCC(=O)O)[C@H]1CC[C@@H]2[C@@H]3[C@@H](O)C[C@H]4C[C@@H](O)CC[C@@]4(C)[C@H]3CC[C@@]21C,?,-7%,4%
O=c1c2ccccc2sc2nc(C3CCCCC3)n(Cc3ccco3)c(=O)c12,-22%,16µM*,-14%
O=C(N/N=C\c1ccccc1O)c1ccccc1O,32µM*,-10%,7%
CCC(=O)N1c2ccccc2CC1C(=O)NCc1ccc(N(C)C)cc1 (stereo not drawn),1%,-1%,/
CSCC[C@H](NC(=O)OC(C)(C)C)c1nnc(SCc2ccccc2)o1,-5%,-3%,/
Cc1oc(=O)c(NC(=O)c2ccc(Cl)cc2)cc1C(=O)c1ccccc1,2µM*,2.5µM*,8%
Cc1ccc2occ(CC(=O)Nc3ccc(Cl)c(C(F)(F)F)c3)c2c1,-1%,-7%,/
COc1ccc(-c2nn3c(-c4cc(-c5ccccc5)n[nH]4)nnc3s2)cc1,/,/,-13%
FC(F)Sc1ccc(N=C2NN=C(c3ccc4c(c3)OCCO4)CS2)cc1,3.2µM*,0%,-12%
CN(C)S(=O)(=O)c1cccc(-c2nn(-c3ccccc3)cc2/C=C(\C#N)c2nc3ccccc3[nH]2)c1,?,-3%,/
CCOc1ccc(NC(=O)CCc2c(C)nc3cc(-c4ccc(Cl)cc4)nn3c2C)cc1,-8%,1%,/
O=C(NCCc1nc2ccccc2n1CCCOc1ccccc1)C1CCCCC1,/,/,-20%
Cc1[nH]c(N)nc(=S)c1CCC(=O)O,2%,-1%,/
CCN(CC)c1nc(C#N)nc(N(CC)CC)n1,16µM*,13µM*,5µM*
CCOc1cccc(-c2nnc3sc(-c4ccc(C)cc4)nn23)c1,?,-3%,/
COc1ccc(-c2csc(C3=C(O)CN(Cc4ccc(Cl)cc4)C3=N)n2)cc1OC,-10%,-6%,/
CCOC(=O)c1cnc2nc(NCc3cccc(Br)c3)[nH]n2c1=O,-3%,-3%,/
N#C/C(=C\c1cn(CCOc2ccccc2)c2ccccc12)C(=O)NCc1ccco1,1%,14%,/
O=C(Nc1cc2c(cc1C(=O)c1ccc(Br)cc1)OCCO2)c1ccc(Cl)cc1,-3%,-2%,/
CC(C)c1ccc(-c2c(C#N)c(N)nc(SCC(=O)N3CCCCCC3)c2C#N)cc1,-9%,-3%,/
CCC(=O)C(C(=O)OC)[C@H](CCc1ccccc1)NC(=O)OC (stereo partly drawn),-6%,4%,/
SMILES,Cruzain noTriton,Cruzain inh Det,Papain inh
COC(=O)CN=C1OC(=O)N2C(=O)C3=C4C(C[C@H]5C(=O)N(c6ccccc6)C(=O)[C@H]5[C@H]4[C@@]12Cc1ccccc1)[C@H]1C(=O)N(c2ccccc2)C(=O)[C@H]1[C@H]3C (stereo partly drawn),1%,-2%,/
NC(=O)CN1CCN(C(=O)Nc2ccccc2)CC1,7%,3%,/
C[N+](C)(C)c1ccc([C@H](N)C(=O)O)cc1,0%,-4%,/
Cc1cc(O)c2c(-c3ccccc3)cc(=O)oc2c1,3%,-6%,/
CC(C)(C)c1ccc(C(=O)Nc2ccc(Cl)cc2C(=O)c2ccccc2)cc1,-14%,-2%,/
C=CCn1c(=O)c2ccc(C(=O)NCc3ccccc3)cc2n(Cc2ccc(Cl)cc2)c1=O,-28%,-4%,/
CC(=O)Nc1ccc(S(=O)(=O)NCc2ccc3c(c2)cc(C)n3C)cc1,-6%,0%,/
COC(=O)CS(=O)(=O)c1nnc([C@H](Cc2ccccc2)NC(=O)OC(C)(C)C)o1,10µM*,7.1µM*,5.6µM*
Cc1oc(=O)c(NC(=O)c2cccc(Cl)c2)cc1C(=O)c1ccccc1,0.63µM*,1.3µM*,-5%
COC(=O)CC[C@@H](C)C1CC[C@H]2[C@H]3CC[C@H]4C[C@@H]5CCC4(C)[C@@]3(O5)[C@@H](Br)[C@@H](Br)[C@@]12C (stereo partly drawn),-14%,-3%,/
O=c1oc2ccccc2cc1-c1csc(NN=C2CCCC2)n1,-12%,-10%,/
CCn1c(C)c(C)c2cc(C(=O)Nc3cccc(Cl)c3)ccc21,?,-6%,/
CCC(C)C(=O)Nc1nc(C)c(-c2csc(Nc3cc(OC)ccc3OC)n2)s1 (stereo not drawn),-20%,-6%,/
O=[N+]([O-])c1ccccc1S(=O)(=O)NCC1CCC(CNCC2CCc3ccccc3C2)CC1 (stereo not drawn),-5%,-3%,5%
O=C(Nc1nn[nH]n1)c1nc(-c2ccccc2)cc(=O)[nH]1,-6%,-1%,/
Cc1cc(NC(=O)Cc2cccs2)no1,-28%,-18%,-17%
OC(c1ccc(Cl)cc1)(c1ccc(Cl)cc1)C(Cl)(Cl)Cl,5%,0%,/
O=c1cc(CSc2ccccc2)[nH]c(=S)[nH]1,-3%,3%,/

# Screening results (PubChem BioAssay)
